# PubChem BioAssay AID1986 (Sanford-Burnham Center for Chemical Genomics, 2009)
# In all, about 290,000 compounds went through this assay and about 890 (0.31%) were called active. The sample holds actives, similar compounds and a random draw of the others, so the mix is not that of the screen. Cut-off read from the data, not from the text of the source: active = inhibition mostly above about 52% (no sharp cut-off); inactive = mostly below about 76%.
# Assay: inhibitors of HIV fusion peptide binding, primary screen, biochemical, uHTS, fluorescence dequenching (AID 1986)
# Conditions: cell-free peptide binding, 30 min, stronger effect = higher value
# [1] = measured here: repeat confirmation average inhibition, at 18.6 µM
Compound,inhibition (at 20 µM),inhibition [1]
O=C(O)C(Cc1ccccc1)N1C(=O)/C(=C/c2cccnc2)SC1=S (stereo not drawn),1.1% (inactive),–
CCN1CCN(c2c(/C=C3\SC(=S)N(Cc4ccco4)C3=O)c(C)c(C#N)c(=O)n2C)CC1,89.4% (active),167%
O=Cc1ccc2noc(-c3ccc(Cl)cc3)c2c1,28.2% (inactive),–
Oc1c(Br)cc(/C=N/n2c(-c3ccccc3)n[nH]c2=S)c(O)c1Br,53.2% (active),–
CC(C)n1cc(C(=O)c2ccccc2O)cc(C#N)c1=O,-0.9% (inactive),–
N#C/C(=C\c1ccc(N2CCCCC2)o1)C(=O)Nc1cccc(Br)c1,21.6% (inactive),–
Cc1ccc2nc(/C(C#N)=C/c3ccc(-c4ccccc4C(=O)O)o3)[nH]c2c1,94.3% (active),63.8%
O=C(COc1ccc(F)cc1)N(Cc1cccs1)C1CCS(=O)(=O)C1 (stereo not drawn),3.2% (inactive),–
COCCN1C(=O)N(c2cccc(C)c2)C(=O)C1CC(=O)Nc1cc(OC)cc(OC)c1 (stereo not drawn),0.1% (inactive),–
CC(C)=C1C(=O)NN(c2ccc(F)c(Cl)c2)C1=O,32.6% (inactive),–
CCN(CC)c1ccc2c(Cl)cc(=O)oc2c1,3.7% (inactive),–
Cc1ccc(S(=O)(=O)Cc2cn3cccnc3n2)cc1,-2.2% (inactive),–
CCc1nnc(NS(=O)(=O)c2ccc(NC(=S)NC(=O)/C=C/c3ccc(OC)cc3)cc2)s1,34.6% (inactive),–
O=C(Nc1nc(-c2ccco2)c(-c2ccco2)s1)C1CCC1,63.8% (active),–
CCOC(=O)c1ccccc1N1C(=O)C2Sc3[nH]c(=O)sc3C(/C=C/c3ccccc3)C2C1=O (stereo not drawn),31.6% (inactive),–
Cc1ccccc1/C=C1\SC(=S)N(/N=C/c2cc([N+](=O)[O-])ccc2O)C1=O,26.8% (inactive),–
CCNc1cc(=O)n(C)c(=O)n1C,0.1% (inactive),–
O=C(N/N=C/c1sc2ccccc2c1O)c1cccc2ccccc12,34.1% (inactive),–
O=C1c2cccc3c(N4CCCCC4)ccc(c23)C(=O)N1c1ccccc1O,100% (active),–
Oc1ccc(C=Nc2ccc(N3CCOCC3)cc2)c(O)c1,6.1% (inactive),–
CCc1nnc(NC(=O)c2ccc(OCc3c(C)noc3C)c(OC)c2)s1,0.8% (inactive),–
Cc1ccccc1NC(=O)CN1C(=O)S/C(=C\c2ccc(-c3cc(C(=O)O)ccc3C)o2)C1=O,69.3% (inactive),19.9%
CCC(=O)Nc1ccc(-c2nnc(SCc3ccc(C(=O)Nc4nccs4)cc3)n2CC)cc1,-0.6% (inactive),–

Compound,inhibition (at 20 µM),inhibition [1]
COc1ccc(C)cc1-n1nnnc1SCC1CCCO1 (stereo not drawn),1% (inactive),–
Nn1cnnc1SCC(=O)Nc1ccc2c(c1)OCO2,0.5% (inactive),–
CN1CCN(/N=C/c2ccc(-c3ccccc3)cc2)CC1,0% (inactive),–
O=[N+]([O-])c1nn(-c2ccc3c(c2)OCCO3)n(O)c1=NCc1ccc(F)cc1Cl,51.7% (active),–
CCOC(=O)c1c(O)c2ccccc2oc1=O,-0.2% (inactive),–
Cc1cc(OCC(=O)NC(Cc2ccc(Cl)cc2)C(=O)O)c2c(C)cc(=O)oc2c1 (stereo not drawn),4.4% (inactive),–
COc1ccc(C)cc1NC(=O)c1ccccc1NS(=O)(=O)c1ccc(Cl)s1,60.5% (active),–
N#C/C(=C\c1ccco1)c1nc2ccccc2s1,146% (inactive),–
O=C(/C=C/c1ccccc1)Nc1ccc(Cl)cn1,1% (inactive),–
Cc1cnc(CN(C)C(=O)c2ccc3oc(Cc4ccc(Cl)cc4)nc3c2)[nH]1,0.2% (inactive),–
COC(=O)[C@H](CCSC)NC(=O)NCCC1=CCCCC1,0.8% (inactive),–
CSc1cccc(NC(=O)CCCOc2ccccc2)c1,-0.1% (inactive),–
O=C(CSc1nnc(SCc2ccccc2)s1)N/N=C/C=C\c1ccco1,51.3% (active),–
Cc1c(N2C(=O)/C(=C\c3ccc(N(C)C)cc3)N(C)C2=S)c(=O)n(-c2ccccc2)n1C,52.4% (active),74.6%
O=C(Nc1ccc(O)cc1C(=O)O)c1ccc2c(c1)C(=O)N(Cc1ccco1)C2=O,24.6% (inactive),–
Cc1cc(NC(=O)OC2CCCCC2)ccc1[N+](=O)[O-],-1.3% (inactive),–
COc1ccc2c(/C=C/c3cc[n+](C)cc3)c[nH]c2c1,6.5% (inactive),–
c1ccc2c(c1)CC1(CCCCC1)n1nnnc1-2,-1.4% (inactive),–
CN(C)N1C(N)=C(C#N)C(c2cccs2)C2=C1CC(C)(C)CC2=O (stereo not drawn),-0.7% (inactive),–
CC(C)N(C(=O)Cn1cc(S(=O)(=O)CC(=O)NC2CCCCC2)c2ccccc21)C(C)C,-0.7% (inactive),–
Nc1nnc(CC(=O)N/N=C/c2ccc([N+](=O)[O-])cc2)s1,-2.4% (inactive),–
Cc1ccc(Sc2ccc(/C=C3/C(=O)NN(c4ccccc4)C3=O)o2)cc1,9.4% (inactive),–
CC(C)CC1=C/C(=C/c2ccc(-c3ccccc3)o2)C(=O)O1,51.7% (active),–

Compound,inhibition (at 20 µM),inhibition [1]
Cc1cc(N2CCCC2)ccc1/C=C1\NC(=S)N(C)C1=O,94.7% (active),–
CCN(CC)C(=O)Cn1c(=O)n(C)c2ccccc21,-1.6% (inactive),–
COC(=O)c1cc(N2CCN(C)CC2)nc2ccccc12,114% (active),–
Cc1cc(-n2nc3ccccc3n2)c(O)c([N+](=O)[O-])c1,0.3% (inactive),–
C/C(=N\NC(=O)CN(c1ccc(Oc2ccccc2)cc1)S(C)(=O)=O)C(C)(C)C,-0.5% (inactive),–
N#C/C(=C\c1ccc(N2CCOCC2)o1)C(=O)NC1CCCCC1,66.5% (active),55.2%
O=C(O)c1nn(-c2cccc(Cl)c2)c(=O)cc1O,24.3% (inactive),–
Cc1cc(C)c(N=Cc2c(O)n(-c3nccs3)c(=O)c3ccccc23)c(C)c1,0.6% (inactive),–
COC(=O)c1cc(O)c(O)c(O)c1,11% (inactive),–
CC(=O)c1ccc(N(C)C)c2c(N(C)C)cccc12,-0.7% (inactive),–
Cc1ccc(NC(=O)COC(=O)Cn2cnc3c2c(=O)n(C)c(=O)n3C)c(Cl)c1,1.4% (inactive),–
S=C1NC(c2ccccc2)=CC(c2ccccc2)N1 (stereo not drawn),-0.8% (inactive),–
CCOC(=O)N1CCN(c2cc(NCCC(=O)O)c3c4c(onc24)-c2ccccc2C3=O)CC1,18% (inactive),–
CCN(CC)c1nc2n(c(=O)n1)CCN2CC,2.4% (inactive),–
COc1ccc(C2CC(c3c(-c4ccccc4)c4cc(Cl)ccc4[nH]c3=O)=NN2C(=O)CCC(=O)O)cc1 (stereo not drawn),15.1% (inactive),–
CC1CC(=O)c2c(cc3c(-c4c(O)cc(O)c5c(O)c6c(cc45)OC(C)CC6=O)c(O)cc(O)c3c2O)O1 (stereo not drawn),56.7% (active),–
CCOc1cc(/C=N/NC(=O)Cc2ccc(C(F)(F)F)cc2[N+](=O)[O-])c(Br)cc1OC,0.7% (inactive),–
CCn1cc(/C=C/c2cc[n+](C)cc2)c2ccccc21,182% (inactive),–
COc1ccccc1NC(=O)CCCc1nc(-c2ccc(OC)c(OC)c2)no1,-1% (inactive),–
Cc1ccccc1SCC(=O)Nc1cccc(C#N)c1,8.4% (inactive),–
CCN1CC=C2C(C#N)=C(N)C(C#N)(C#N)C(c3cc(Cl)ccc3Cl)C2C1 (stereo not drawn),2.6% (inactive),–
CCCn1cc(CN2CCC(Cc3cccc(F)c3)(C(=O)OCC)CC2)c(C)n1,-3.2% (inactive),–
COC(=O)c1nn(-c2ccc(OC)cc2)ccc1=O,-2.9% (inactive),–

Compound,inhibition (at 20 µM),inhibition [1]
O=[N+]([O-])c1nn(-c2ccc3c(c2)OCCO3)n(O)c1=NCc1ccccc1Cl,1.5% (inactive),–
CC(C)(C)C1C/C(=C/c2ccccn2)C(=O)/C(=C/c2ccccn2)C1 (stereo not drawn),3.1% (inactive),–
Cc1ccccc1N1C(=O)c2cccc3c(N(C)CCO)ccc(c23)C1=O,2.4% (inactive),–
CCOc1ccc(C(=O)Nc2ccc3c(c2)C(=O)NC3=O)cc1,2.2% (inactive),–
COc1cc(/C=C2/C(=O)NN(c3ccc(F)cc3)C2=O)cc(Cl)c1O,39.2% (inactive),–
Cc1ccccc1C(=O)Nc1ccc(S(=O)(=O)Nc2onc(C)c2C)cc1,0.8% (inactive),–
O=C(N/N=C\c1ccc2c(c1)OCO2)c1ccc(Cn2cc(Br)c([N+](=O)[O-])n2)o1,-2.8% (inactive),–
CCC(C)NC(=O)C1CCC(CNS(=O)(=O)c2ccccc2)CC1 (stereo not drawn),-0.4% (inactive),–
O=C(OCc1ccccc1)c1cnc(Cl)c(Cl)c1,-1.7% (inactive),–
CC(=O)N1C(=O)/C(=C2\SC(=S)N(NS(=O)(=O)c3ccc(C)cc3)C2=O)c2ccccc21,55.6% (inactive),-0.3%
Cc1cc(C)c2nc(-c3ccccn3)cc(C(=O)Nc3ccc(S(=O)(=O)Nc4onc(C)c4C)cc3)c2c1,70.5% (active),–
CCOc1ccc2nc(NC(=O)C34CC5CC(CC(NC(C)=O)(C5)C3)C4)sc2c1,-1.2% (inactive),–
CC1CCN(c2ccc3nnc(CCC(=O)N4CCN(c5ccccc5F)CC4)n3n2)CC1,0.3% (inactive),–
O=C(Cc1ccc(Cl)cc1)Nc1cc(S(=O)(=O)N2CCOCC2)ccc1N1CCCC1,1.2% (inactive),–
CCN(CC)S(=O)(=O)c1ccc2c(c1)nc(SCC(N)=O)n2-c1ccc(OC)cc1,-1.3% (inactive),–
CC1C/C(=C/c2ccncc2)C(=O)/C(=C/c2ccncc2)C1 (stereo not drawn),1.9% (inactive),–
CCOc1ccc2nc(NC(=O)CSc3ccccc3)sc2c1,2.6% (inactive),–
CCCC(=O)n1nc(-c2ccccc2)nc1SC,3.2% (inactive),–
Cc1ccc(Nc2c(-c3ccccn3)nc3cc(C)ccn23)cc1,0.3% (inactive),–
COc1c(Br)cc(Br)cc1/C=N/NC(=O)c1ccncc1,-1% (inactive),–
CN1CC=C2C(C#N)=C(N)C(C#N)(C#N)C(CCc3ccccc3)C2C1 (stereo not drawn),64.6% (inactive),14.6%
COc1ccc2c(n1)Sc1nc3ccccc3nc1N2,82.7% (active),–
